PubChem BioAssay AID434970 (Sanford-Burnham Center for Chemical Genomics, 2010)
Out of some 11,000 compounds screened, about 310 (2.8%) were called active. Cut-off read from the data, not from the text of the source: active = activity change below about -85%; inactive = the rest. For the sample, actives were picked, then their nearest neighbours and some compounds at random.

System: intestinal alkaline phosphatase [Mus musculus]
Assay: activators of mouse IAP, confirmation, biochemical, luminescence, single concentration (AID 434970)
Conditions: purified mouse IAP, CDP-Star luminescence, 30 min, at 10 µM; activation factor: measured here: IAP activation factor, stronger effect = higher value; activity change, negative = activation: stronger effect = lower value

| SMILES | activation factor | activity change, negative = activation |
| --- | --- | --- |
| CCCC(=O)NC(=S)Nc1ccccc1C(F)(F)F | 0.974 | 2.55% (inactive) |
| CCN(CC)c1ccc(S(=O)(=O)N2CCOCC2)cc1NC(=O)Nc1ccccc1 | 2.53 | -153% (active) |
| COC(=O)c1ccc(Nc2cc(C)nc3ncnn23)cc1 | 1.03 | -3.5% (inactive) |
| CCc1cc(Cn2nc(-c3ccccc3)cc2C(=O)NCc2cccc(Br)c2)on1 | 2.8 | -180% (active) |
| COc1ccc(C2CC(c3ccc(C(F)(F)F)cc3)=NN2c2ccc(S(N)(=O)=O)cc2)cc1 (configuration not stated) | 1.37 | -36.7% (inactive) |
| S=C(Nc1ccc(Oc2ccccc2)cc1)NC1CCCC1 | 1.5 | -49.8% (inactive) |
| Cc1ccc(-c2nn3c(C)nnc3s2)cc1NC(=O)c1ccc(-c2cccc(Cl)c2)o1 | 0.849 | 15.2% (inactive) |
| O=C(NCC1CCN(Cc2ccccc2F)CC1)Nc1cccc(Br)c1 | 2.05 | -105% (active) |
| COc1ccc(NC(=O)Cc2ccccc2)cc1 | 0.897 | 10.3% (inactive) |
| O=C(c1ccc(F)cc1)N1CCN(Cc2ccccc2Br)CC1 | 0.984 | 1.55% (inactive) |
| c1ccc(NC2=NCCCCS2)cc1 | 1.06 | -5.6% (inactive) |
| O=C(Nc1cc(Cl)cc(Cl)c1)c1cnn2cccnc12 | 0.974 | 2.55% (inactive) |
| CCn1cc(CN2CCC(C(=O)Nc3cccc(-c4cccc(Cl)c4)c3)CC2)cn1 | 4.29 | -329% (active) |
| COc1ccc(OC)c(NC2=NC3(CCCC3)N=C(N)N2)c1 | 1.22 | -21.9% (inactive) |
| O=C(Cc1cccc2ccccc12)NNC(=O)Nc1cccc(Cl)c1 | 0.964 | 3.65% (inactive) |
| Cc1ccc(C)c(N(C(=O)CCC(=O)Nc2cc(C)on2)C(C(=O)NC2CCCC2)c2ccco2)c1 (configuration not stated) | 0.998 | 0.2% (inactive) |
| CCc1nc2sc3c(c2c(=O)n1N)CCC3 | 0.913 | 8.65% (inactive) |
| COc1ccc(S(=O)(=O)NCCc2ccc(F)cc2)cc1 | 0.961 | 3.9% (inactive) |
| CC(NC(=S)Nc1ccc(S(=O)(=O)N2CCOCC2)cc1)C1CC2CCC1C2 (configuration not stated) | 2.45 | -145% (active) |
| O=C(OCC1OC2C(Oc3nc(=O)ccn32)C1O)c1ccccc1 (configuration not stated) | 1.02 | -1.5% (inactive) |
| Cc1ccccc1NC(=S)NCCC(c1ccccc1)c1ccccc1 | 1.96 | -96% (active) |
| O=C1CC(N2CCN(c3ccccc3F)CC2)C(=O)N1c1ccc2c(c1)OCCO2 (configuration not stated) | 0.964 | 3.6% (inactive) |
| Cc1ccc(C(=O)NC(Cc2cccc(C(F)(F)F)c2)C(=O)O)cc1 (configuration not stated) | 1.14 | -13.9% (inactive) |
| CC(C)NC(=O)c1ccc(CNC(=O)OCC(F)(F)F)cc1 | 1.05 | -5.05% (inactive) |
| CC(C)c1ccc(CN2CCC(C(=O)NCc3cccnc3)CC2)cc1 | 1.04 | -4.3% (inactive) |
| CC(C)N1CC2=C(OC(N)=C(C#N)C2c2cccnc2)/C(=C/c2cccnc2)C1 (configuration not stated) | 0.917 | 8.3% (inactive) |

| SMILES | activation factor | activity change, negative = activation |
| --- | --- | --- |
| COc1ccc(CN2C3CCCC2CC(NC(=O)Nc2cccc(C)c2)C3)cc1 (configuration not stated) | 10.5 | -954% (active) |
| CCCCNC(=O)C(C)N(CCN(C)C)C(=O)CCCN1C(=O)NC(c2ccc(Cl)cc2)C(C(=O)OCc2ccccc2)=C1C (configuration not stated) | 1.19 | -18.9% (inactive) |
| Cc1ccc(OC(F)F)c(NC(=O)Nc2cccc(C(F)(F)F)c2)c1 | 1.6 | -60.4% (inactive) |
| CC(Oc1ccc(Br)cc1)C(=O)N1CCc2ccccc21 (configuration not stated) | 1.16 | -16.1% (inactive) |
| CCOC(=O)c1ccc(NC(=S)NCCc2ccccc2F)cc1 | 1.3 | -29.6% (inactive) |
| CC(C)[C@H]1COCCS(=O)(=O)N1Cc1ccccc1-c1cccc2c1oc1ccccc12 | 0.927 | 7.3% (inactive) |
| c1ccc(-c2cc3c(NCC4COc5ccccc5O4)ncnc3s2)cc1 (configuration not stated) | 1.97 | -97.1% (active) |
| OCCCn1c(-c2ccccc2)n[nH]c1=S | 1.02 | -1.9% (inactive) |
| CCOc1ccc2nc(NC(=O)Nc3ccccc3)sc2c1 | 1.04 | -3.8% (inactive) |
| CCOc1ccc(NC(=O)Nc2cc(C)ccc2OC)cc1 | 1.16 | -15.9% (inactive) |
| CCN(CC)S(=O)(=O)c1cccc(-c2nnc(SCC(=O)c3cc(C)n(C)c3C)o2)c1 | 0.772 | 22.8% (inactive) |
| COc1cc(OC)cc(C(=O)Nc2c(F)cccc2F)c1 | 1.02 | -1.9% (inactive) |
| C#CCOCCOCCOCCNc1nc(N2CCN(C(=O)CCCCCCCCCCNC(=O)[C@H]([C@@H](C)CC)n3cc(CCCCN=C(N)N)nn3)CC2)nc(N2CCN(C(=O)CCCCCCCCCCNC(=O)[C@H]([C@@H](C)CC)n3cc(CCCCN=C(N)N)nn3)CC2)n1 | 22.7 | -2170% (active) |
| Cc1cccc(NC(=O)C2CC(=O)n3cnnc3S2)c1 (configuration not stated) | 0.843 | 15.8% (inactive) |
| S=C(NCc1ccccc1)NCc1ccc(CNC(=S)NCc2ccccc2)cc1 | 1.39 | -39.4% (inactive) |
| Brc1ccc(-c2cnc(-c3cccs3)o2)cc1 | 0.944 | 5.65% (inactive) |
| CC(C)c1ccc(N(CC(=O)Nc2ccc(S(=O)(=O)N3CCOCC3)cc2)S(C)(=O)=O)cc1 | 1.12 | -12.1% (inactive) |
| CCN(CC)CCNC(=O)C1c2ccccc2C(=O)N(CCOC)C1c1ccc(F)cc1 (configuration not stated) | 0.972 | 2.85% (inactive) |
| CC(C)(C)c1ccc(NC(=O)NC2CCCc3ccccc32)cc1 (configuration not stated) | 3.53 | -253% (active) |
| CC(=O)N1c2ccccc2C(C)(c2ccccc2)CC1(C)C (configuration not stated) | 0.98 | 2% (inactive) |
| Cc1ccccc1-c1cc(C(=O)NCc2cccc(Br)c2)n(CC2CC(c3cccnc3)=NO2)n1 (configuration not stated) | 1.56 | -55.5% (inactive) |
| Cc1ccc(C2CC(=O)Oc3cc(C)cc(C)c32)cc1 (configuration not stated) | 1.06 | -5.5% (inactive) |
| COc1ccc(C2C(C#N)=C(N)N(c3sc4c(c3C#N)CCCC4)C3=C2C(=O)CC(C)(C)C3)cc1OC (configuration not stated) | 0.851 | 14.9% (inactive) |
| Fc1cccc(NC(=S)NCc2ccc(Cl)cc2)c1 | 1.31 | -30.9% (inactive) |
| O=C(COC(=O)c1cccnc1SCC(=O)NCc1ccccc1)NCc1ccccc1 | 0.985 | 1.5% (inactive) |
